The panel holds about 79,000 compounds, 15% with a hit somewhere; the sample as a whole holds those more often. The source made the active and inactive calls. No stated cut-off is given here; in the data, active means growth inhibition above about 70%; inactive means the rest.
Experiments:
[1] = NCI Yeast Anticancer Drug Screen. Data for the rad50 strain (AID 155);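 further: 0% = growth of vehicle-only cultures of the same strain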; settings: S. cerevisiae rad50 strain growth inhibition; at 50.0 µM; hits give high values
Summary of the method: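 Cells are treated with compound, grown, and their growth is then scored against vehicle-only cultures of the same repair-deficient yeast strain.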

[2] = NCI Yeast Anticancer Drug Screen. Data for the mec2-1 strain (AID 157); settings: S. cerevisiae mec2-1 strain, at 50.0 µM, hits give high values
Summary of the method: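 Vehicle-treated cultures served as reference for growth inhibition of compound-exposed mec2-1 yeast.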

[3] = NCI Yeast Anticancer Drug Screen. Data for the sgs1 mgt1 strain (AID 161);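 further: 0% = growth of cultures given vehicle only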; settings: S. cerevisiae sgs1 mgt1 strain, at 50.0 µM, hits give high values
Summary of the method: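 Read-out: growth inhibition vs vehicle controls. Cells: mutant yeast strain deficient in DNA damage repair.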

[4] = NCI Yeast Anticancer Drug Screen. Data for the cln2 rad14 strain (AID 165);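 further: 0% = growth equal to vehicle treated cultures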; settings: S. cerevisiae cln2 rad14 strain, at 50.0 µM, hits give high values
Summary of the method: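 Each compound was tested on cln2 rad14 yeast. Inhibition of growth was calculated against vehicle-exposed controls.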

[5] = NCI Yeast Anticancer Drug Screen. Data for the bub3 strain (AID 167); settings: S. cerevisiae bub3 mutant strain, at 50.0 µM, hits give high values
Summary of the method: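 Part of a panel of yeast mutants defective in DNA damage repair or cell cycle regulation. Each strain is grown with compound, and inhibition is calculated relative to solvent-treated cultures.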

[6] = NCI Yeast Anticancer Drug Screen. Data for the mlh1 rad18 strain (AID 175); settings: S. cerevisiae mlh1 rad18 strain growth inhibition; at 50.0 µM; hits give high values
Summary of the method: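 Vehicle-treated cultures served as the reference for growth inhibition in a yeast strain carrying DNA damage repair alterations exposed to each compound.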

Measured: growth inhibition

N#CC(OC1OC(C(=O)O)C(O)C(O)C1O)c1ccccc1 (stereo not given)
inactive: [1] 17.2% | [2] -14.5% | [3] -5.3% | [4] 3% | [5] 0.6% | [6] 2.25%

c1ccc(C2(N3CCOCC3)CSC2)cc1
inactive: [1] -6.05% | [2] -4.8% | [3] 1.15% | [4] -16.9% | [5] -44.6% | [6] -6.75%

C[N+]12C(=O)CC3OCC=C4C[N+]5(C)CCC6(c7ccccc71)C2C3C4CC65O (stereo not given)
inactive: [1] -13.8% | [2] -34.5% | [3] -22% | [4] 11.2% | [5] -17.6% | [6] -14.8%

COc1cc([As](=O)(O)O)c(OC)cc1N
inactive: [1] -9.7% | [2] 6.6% | [3] -0.9% | [4] -55.7% | [5] 5.5% | [6] -17.1%

CCOC(=O)C(C[Si](C)(C)C)P(=O)(OCC)OCC (stereo not given)
inactive: [1] -24.6% | [2] -21.9% | [3] -58.4% | [4] -28.6% | [5] -26.7% | [6] -33%

CN(C)c1ccc(N=Nc2ccc([As](=O)(O)O)cc2)cc1
inactive: [1] -23.1% | [2] -10.6% | [3] -11.8% | [4] -35.1% | [5] -5.15% | [6] -0.4%

O=C(/C=C/c1ccccc1)CCC1C(=O)NC(=S)NC1=O
inactive: [1] -4.05% | [2] 3.35% | [3] 27.2% | [4] 0.4% | [5] -17.1% | [6] -34.5%

CC1OC(=O)C2CC3CCCCC3C(/C=C/C3CCCC(C)N3C)C12 (stereo not given)
inactive: [1] 1.2% | [2] -11.2% | [3] -11.2% | [4] 28.4% | [5] -10.4% | [6] -2.35%

CCCCCCCCCCCCCCCC[As](CCCCCCCCCCCCCCCC)SCC1OC(OC(C)=O)C(OC(C)=O)C(OC(C)=O)C1OC(C)=O (stereo not given)
inactive: [1] -3.8% | [2] 3.45% | [3] 6% | [4] 1% | [5] -20.1% | [6] -20.6%

Cc1cc2oc(=O)c3c(c2c(O)c1CN1CCOCC1)CCCC3
inactive: [1] 34.1% | [2] 14.4% | [3] 16.5% | [4] 15.6% | [5] 18.1% | [6] 15.8%

OC1[C@@H]2[C@@H](O)CCCN2C[C@@H](O)[C@H]1O (stereo not given in full)
inactive: [1] -53.2% | [2] -93% | [3] -31.9% | [4] -20.6% | [5] 1.05% | [6] -28.1%

O=C(Nc1ccc(N(CCCl)CCCl)cc1)c1ccc([N+](=O)[O-])cc1
inactive: [1] 20.1% | [2] 0.75% | [3] 3% | [4] -23.6% | [5] -1.05% | [6] -2.6%

CCOC(=O)/C(C#N)=C(/SC)N1CC1
inactive: [1] 1.9% | [2] 12% | [3] 1.4% | [4] -7.2% | [5] 6.8% | [6] -2%

NC(N)=NN(N=O)C1CCCCC1
inactive: [1] 4.35% | [2] 5.05% | [3] -7.85% | [4] -34.8% | [5] -10.5% | [6] 5.8%

CN(C)CCCNc1c2c(nc3ccc(Cl)cc13)CCCC2
inactive: [1] -1.2% | [2] -20.4% | [3] -31.8% | [4] 6.6% | [5] 9.15% | [6] -7.3%

Cc1cc2[nH]c3c(C#N)c(OC(=O)N(C)C)c(-c4ccccc4)c(=O)n3c2cc1C
inactive: [1] -8.75% | [2] 9.5% | [3] -7.85% | [4] -7.15% | [5] 1.9% | [6] 1.6%

O=[C-]CC(=O)c1ccccc1.O=[C-]CC(=O)c1ccccc1.[Fe+2]
inactive: [1] -7.85% | [2] 3.15% | [3] 8.5% | [4] 12% | [5] -0.65% | [6] 6.15%

CNC(Cc1ccccc1)c1ccc(O)c(OC)c1 (stereo not given)
inactive: [1] -0.5% | [2] -15.6% | [3] -7.35% | [4] -35% | [5] 5.05% | [6] 0.75%

Cc1cc(=O)oc2cc(OC(=O)N(C)C)c(Cl)cc12
inactive: [1] -0.5% | [2] -11.3% | [3] 17.4% | [4] 24.4% | [5] 18.2% | [6] 10.3%

Oc1c(Cl)cccc1Cl
inactive: [1] -22.4% | [2] -51.9% | [3] -63% | [4] -1.6% | [5] -55.1% | [6] 3.4%

CCC(CC)C(=O)Cl
inactive: [1] -3.8% | [2] -4.6% | [3] -33.2% | [4] -13.1% | [5] -1.35% | [6] -22.9%

N.N.N.N.N.NC(=O)[O-].[Co+3].[I-]
inactive: [1] -14.1% | [2] 3.9% | [3] -13.1% | [4] 25.7% | [5] -7.75% | [6] -15.7%

COc1ccc2c(c1)c(CC(C)[N+](=O)[O-])c(C)n2Cc1ccccc1 (stereo not given)
inactive: [1] 6.5% | [2] 8.35% | [3] 5.65% | [4] -9.95% | [5] -3.3% | [6] 6.9%

CC1CCCCN1CCCN=C(N)N[N+](=O)[O-] (stereo not given)
inactive: [1] 9.2% | [2] -3.35% | [3] 19.2% | [4] 18.1% | [5] 18.1% | [6] -0.8%

CNC(=O)Oc1ccc(Br)cc1Br
inactive: [1] 29.4% | [2] -0.95% | [3] -2.6% | [4] -3.55% | [5] 10.9% | [6] 2.35%

CCOP(=O)(OCC)OP(=O)(OCC)OCC
inactive: [1] -9.35% | [2] -29.6% | [3] -42.7% | [4] -10.1% | [5] -49.4% | [6] -13.4%

CN(C)C1CCNCC1
inactive: [1] 19.7% | [2] 5.2% | [3] 17% | [4] 4.75% | [5] 4.6% | [6] -1.5%

[C-]#[O+].[C-]#[O+].[C-]#[O+].[Mo].c1ccc(P(CC[PH+](CC[PH+](CC[PH+](c2ccccc2)c2ccccc2)c2ccccc2)c2ccccc2)c2ccccc2)cc1 (stereo not given)
inactive: [1] 30.8% | [2] 27.5% | [3] 43.4% | [4] 37.7% | [5] 32.5% | [6] 44.1%

O=C1NC(=O)C(=C/C=C/c2ccccc2)C(=O)N1
inactive: [1] 34.2% | [2] -3.5% | [3] 18.6% | [4] 16.4% | [5] 10.5% | [6] -2.25%

O=C(NC(CCS(=O)(=O)NCc1ccc(S(=O)(=O)F)cc1)C(=O)OCc1ccccc1)OCc1ccccc1 (stereo not given)
inactive: [1] 26.8% | [2] 5.7% | [3] 16.6% | [4] 15.4% | [5] 0.2% | [6] 29.9%

C=[CH][Sn]([Cl])([Cl])[CH]=C.CN(C)P(=O)(N(C)C)N(C)C
inactive: [1] 28.5% | [2] 32.5% | [3] 44.4% | [4] 28.1% | [5] 53.3% | [6] 54.1%

Nc1ccc(CCc2ccc(S(=O)(=O)F)cc2)cc1
active: [1] 94.8% | [2] 95.9% | [3] 98.3% | [4] 92.8% | [5] 92.7% | [6] 92.6%

OC(CN1CC1)C(O)CN1CC1 (stereo not given)
inactive: [1] -16.4% | [2] -26.2% | [3] -34% | [4] 8.15% | [5] -44.8% | [6] -14.2%

NC(N)=Nc1nn[nH]n1
inactive: [1] 3.25% | [2] -8.25% | [3] -13.7% | [4] -0.85% | [5] 0.35% | [6] -5.6%

CCCOC(=O)C(C)(C)C(OP(OCCC)OCCC)=C(C)C
inactive: [1] -7.35% | [2] 4.35% | [3] -2.5% | [4] -0.9% | [5] 1.4% | [6] 3.3%

CCOC(=O)P(=O)(OCC)OCC
inactive: [1] 6.9% | [2] -37.2% | [3] -11% | [4] -1.2% | [5] 4.95% | [6] -1.1%

C[C@]12CC[C@H](O[C@@H]3O[C@H](CO[C@@H]4O[C@H](CO)[C@@H](O)[C@H](O)[C@H]4O)[C@@H](O)[C@H](O)[C@H]3O)C[C@@H]1CC[C@@H]1[C@@H]2CC[C@]2(C)[C@@H](C3=CC(=O)OC3)CC[C@]12O
inactive: [1] -7.75% | [2] -13.6% | [3] -1.85% | [4] -0.85% | [5] -1.95% | [6] 8.85%

CCCC[N+]1(C)CCCC1c1cccnc1 (stereo not given)
inactive: [1] -15.5% | [2] -7.1% | [3] 5.3% | [4] -10.2% | [5] -10.8% | [6] -7.85%

CCC1(CCC(C)C)C(=O)NC(=O)N(C)C1=O (stereo not given)
inactive: [1] -6.05% | [2] -1.2% | [3] -1.75% | [4] -19.4% | [5] -11.3% | [6] -4.05%

CCCCCCCCCCC(C(=O)c1ccccc1)N1CCOCC1 (stereo not given)
inactive: [1] -14.7% | [2] -2.95% | [3] 10.9% | [4] -8.3% | [5] 3.85% | [6] -8.4%
